KCNQ2 pot: KCNQ2 (rat) channel potentiation. O88943. CHO-K1 KCNQ2, FluxOR thallium flux fluorescence; hits give high values. B-score at 10 µM. actives 0.54% (n = 310,000). AID 2239;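 active means fluorescence ratio B-score at least 3 SD of library B-scores, with initial fluorescence B-score within 3 of them, cut at about 5.3 in these data; same plate scores as AID 2156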;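 further: B-score of peak minus minimum over baseline fluorescence ratio after K+ and Tl+ stimulus; positive B-score means potentiation of KCNQ2 with more thallium influx and brighter signal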
Target sequence (O88943 whole entry, looked up): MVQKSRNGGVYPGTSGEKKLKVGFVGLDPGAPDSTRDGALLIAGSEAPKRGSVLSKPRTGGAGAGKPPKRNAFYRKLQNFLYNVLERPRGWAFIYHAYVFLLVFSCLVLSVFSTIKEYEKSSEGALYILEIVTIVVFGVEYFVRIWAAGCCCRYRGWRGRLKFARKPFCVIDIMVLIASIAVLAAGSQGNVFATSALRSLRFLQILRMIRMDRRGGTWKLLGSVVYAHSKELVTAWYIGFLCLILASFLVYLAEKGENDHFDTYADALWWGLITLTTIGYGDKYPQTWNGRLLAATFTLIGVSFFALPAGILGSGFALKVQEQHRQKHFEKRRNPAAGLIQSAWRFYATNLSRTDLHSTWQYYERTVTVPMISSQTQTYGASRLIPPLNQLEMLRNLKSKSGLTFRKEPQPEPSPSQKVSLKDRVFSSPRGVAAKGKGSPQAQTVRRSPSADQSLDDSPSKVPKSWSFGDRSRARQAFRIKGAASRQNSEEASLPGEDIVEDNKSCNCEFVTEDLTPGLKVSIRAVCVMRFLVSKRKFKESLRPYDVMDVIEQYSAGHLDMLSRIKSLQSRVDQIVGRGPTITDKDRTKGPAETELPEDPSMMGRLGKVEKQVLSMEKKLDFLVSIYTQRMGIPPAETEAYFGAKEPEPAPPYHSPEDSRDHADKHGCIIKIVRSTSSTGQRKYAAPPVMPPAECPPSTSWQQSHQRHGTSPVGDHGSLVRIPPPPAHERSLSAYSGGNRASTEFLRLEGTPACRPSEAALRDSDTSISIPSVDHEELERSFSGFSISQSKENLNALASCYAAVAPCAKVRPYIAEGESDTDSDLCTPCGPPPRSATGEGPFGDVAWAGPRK
KCNQ2 block: KCNQ2 (rat) channel inhibition. CHO-K1 KCNQ2, FluxOR thallium flux, 20 min; hits give low values. B-score at 10 µM. actives 1.1% (n = 310,000). AID 2156;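 active means fluorescence ratio B-score at most minus 3 library SDs, with starting brightness B-score within 2 library SDs, cut at about -5.5 in these data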
* marks the source's active call; other numbers are inactive results; i = inactive; / = no result given. The list is not random: actives were taken first. Their share in the collection is about 1.6%.

SMILES | KCNQ2 pot | KCNQ2 block
Cc1c(Cl)cccc1NC(=O)C1Cc2ccccc2CN1C(=O)c1ccccc1 (stereo not given) | -7.88 | -7.88*
N#CC(c1ccc(F)cc1)c1ccc(C(=O)c2ccc(F)cc2)cc1 (stereo not given) | / | i
CC1CC(C)CN(C(=O)c2ccc3c(c2)N(Cc2ccccc2)CCS3)C1 (stereo not given) | -6.19 | -6.19*
O=C(Nc1ccccc1N1CCOCC1)c1cc2ccccc2o1 | / | i
O=C(Cn1c(=O)n(Cc2ccco2)c(=O)c2c3c(sc21)CCCCC3)c1ccccc1 | -5.73 | -5.73*
CSc1ccccc1OCc1cc(C(=O)N2CCC(Oc3cccnc3)CC2)no1 | 0.24 | i
CCC1ON(c2ccccc2)C2c3nc4ccccc4n3CC12 (stereo not given) | 0.03 | i
C/C=C\C=C/C(=O)Nc1cccc(C2=NOC3(C2)C[C@H](C(N)=O)N(C(=O)Cc2ccc([N+](=O)[O-])cc2)C3)c1 (stereo not given in full) | / | i
Cc1cc(C(F)(F)F)nc(-n2cc(-c3ccccc3)nn2)n1 | 1.14 | i
COc1ccccc1N1N=C(c2ccc([N+](=O)[O-])cc2)CC1c1ccccc1 (stereo not given) | -6.92 | -6.92*
CCOC(=O)CSc1nnc(-c2ccco2)n1-c1ccccc1 | / | i
c1ccc(Cn2c(CNc3nc4ccccc4n3CCN3CCCCC3)nc3ccccc32)cc1 | -7.29 | -7.29*
Cc1cccc(Nc2nnc(SCC(=O)NC3CCCc4ccccc43)s2)c1C (stereo not given) | -5.92 | -5.92*
COc1ccc(-c2nn(-c3ccccc3)cc2C(=O)O)cc1N | / | i
COc1cc(CN2CCN(C(c3ccccc3)c3ccccc3)CC2)cc(OC)c1OC | / | i
Cc1ccc(SCc2nc(N)nc(Nc3ccccc3C)n2)c(C)c1 | 2.72 | i
COc1ccc(C(C(=O)NCC2CCCO2)N(C(=O)CNC(=O)c2ccco2)c2cc(C)ccc2C)cc1OC (stereo not given) | 1.72 | i
CC1CN(c2nc(Nc3ccccc3F)nc(N)c2[N+](=O)[O-])CC(C)O1 (stereo not given) | 2.01 | i
CCN1CCN(CCNC(=O)c2ccc(/C=C3/Sc4ccccc4N(Cc4cccc(Cl)c4)C3=O)cc2)CC1 | / | i
COC(=O)c1cc(NS(=O)(=O)c2ccc(C(C)C)cc2)ccc1N1CCOCC1 | 2.38 | i
O=c1c(Cc2c(F)cccc2Cl)c(O)ccn1Cc1ccc(F)cc1 | / | i
C=CCn1c(SCC(=O)c2[nH]c(C)c(C(=O)OCC)c2C)nc2scc(-c3ccc(OC)cc3)c2c1=O | / | i
CC1CCCC(C)N1C(=O)CSCc1ccc(Cl)cc1 (stereo not given) | -6.33 | -6.33*
Clc1cc(Cl)cc(C2=NC(Cc3ccccc3)CO2)c1 (stereo not given) | / | i
CN1C(C(=O)NCc2ccc(OC(F)(F)F)cc2)CC2Cn3c(nc4ccccc43)C21 (stereo not given) | / | i
SMILES | KCNQ2 pot | KCNQ2 block
COc1ccc(N2C3=C(CC4=C2CC(C)(C)CC4=O)C(=O)CC(C)(C)C3)cc1 | -10.4 | -10.4*
CCOc1ccc2[nH]c(=O)c(C(c3nnnn3Cc3ccco3)N3CCCC(C)C3)cc2c1 (stereo not given) | -6.52 | -6.52*
O=C(CSc1nnc(-c2ccccc2F)n1CCc1ccccc1)Nc1ccc2[nH]c(=O)[nH]c2c1 | / | i
Cc1cccc(-n2ncc3c2CCCC3NC(=O)C2=CC(=O)CC(C)(C)O2)c1C (stereo not given) | / | i
CC1Cc2ccccc2N1C(=O)CCN1C(=O)C2C3C=CC(C3)C2C1=O (stereo not given) | 0.21 | i
O=C(COC(=O)CC(c1ccccc1)c1ccccc1)NCc1ccc(Cl)cc1 | / | i
O=C(C[n+]1ccn(CCCNP2(=O)C=C(c3ccccc3)OC(c3ccccc3)=C2)c1)c1cccs1 | 0.73 | i
CCN(CC)C1CCN(Cc2c(C(=O)N3CCCCCCC3)nc3ccc(Cl)cn23)C1 (stereo not given) | / | i
COc1ccc(Cc2nnc(NS(=O)(=O)c3ccc([N+](=O)[O-])cc3)s2)cc1 | 0.58 | i
CCOc1cc(N2CCOCC2)c(OCC)cc1NC(=O)CN1C(=O)NC(C)(C2CC2)C1=O (stereo not given) | / | i
Cc1cccc2cc(C(c3nnnn3Cc3ccccc3)N3CCN(c4ccccc4)CC3)c(=O)[nH]c12 (stereo not given) | -9.04 | -9.04*
CCOc1ccccc1CN1CCNC(=O)C1CC(=O)NC1CCCCCCC1 (stereo not given) | / | i
Cc1cccc(C)c1NC(=O)COC(=O)c1ccc([N+](=O)[O-])o1 | 0.02 | i
COc1ccc(C)cc1NC(=O)C(Sc1nnc2ccccn12)c1ccccc1 (stereo not given) | / | i
CC(C)CNC(=O)c1ccccc1NC(=O)/C=C/c1cccc([N+](=O)[O-])c1 | 0.44 | i
C/C(Cc1ccccc1)=N\NC(=O)c1ccc(F)cc1 | 2.84 | i
CCOC(=O)CSc1nnc(CNc2cccc(Cl)c2)n1-c1ccccc1 | -6.39 | -6.39*
CCOC(=O)c1c(C)[nH]c(C)c1S(=O)(=O)N1CCN(c2ccc([N+](=O)[O-])cc2)CC1 | / | i
O=C(Cc1ccccc1)Nn1c(-c2ccccc2F)nc2ccccc2c1=O | 9.36* | i
COc1ccccc1N1CCN(C(=O)c2oc3cc(C)c(C)cc3c2C)CC1 | / | i
O=C(O)COc1ccccc1Cc1ccccc1 | / | i
COc1cc(NC(=O)CCc2c(C)[nH]c(=O)c(C#N)c2C)cc(OC)c1 | 1.43 | i
O=C(Nc1cccc(Cl)c1)N1N=CCC1c1ccccc1 (stereo not given) | -6.15 | -6.15*
CC(C)(C)OC(=O)N1CC=C2C(C#N)=C(N)C(C#N)(C#N)C(c3cccs3)C2C1 (stereo not given) | -6.19 | -6.19*
CCOC(=O)c1sc2nc(CC(=O)OC)nc(NCc3ccco3)c2c1C | 1.53 | i
SMILES | KCNQ2 pot | KCNQ2 block
N#CC(C(=O)NC1CCCCC1)c1nc2ccccc2nc1N1CCN(c2ccc(F)cc2)CC1 (stereo not given) | -5.77 | -5.77*
Cc1ccc(NC(=O)/C(=C/c2ccco2)c2ccccc2)c(C)c1 | / | i
NC(=NC(=O)c1ccc(Cl)cc1)N1N=CCC1c1ccccc1 (stereo not given) | / | i
COc1cc(NC(=O)c2sc(C)nc2C)c(OC)cc1NC(=O)c1ccccc1 | / | i
O=C(CCCCCCCC(=O)c1ccccc1)c1ccccc1 | -6.24 | -6.24*
O=C1/C(=C\c2ccncc2)CCc2ccccc21 | / | i
CCOc1ccc(CN2CCN(S(=O)(=O)c3ccc(NC(C)=O)cc3)CC2)cc1 | 1.98 | i
CC1CCN(Cc2c(C(=O)N3CCc4ccccc4C3)nc3ccc(Cl)cn23)CC1 | -5.8 | -5.8*
CC(/C=N/n1c(COc2ccccc2)n[nH]c1=S)=C\c1ccco1 | 0.56 | i
Cn1nc(-c2ccccn2)nc2c(=O)n(C)c(=O)nc1-2 | 7.4* | i
COc1cc(/C=C2\SC(=S)N(CCCCC(=O)O)C2=O)ccc1OS(=O)(=O)c1ccc(C)cc1 | / | i
O=C(N1CCOCC1)N(CCN1CCOCC1)Cc1cccc2ccccc12 | / | i
COc1cccc(N2CCN(c3ncnc4c3[nH]c3ccc(F)cc34)CC2C)c1 (stereo not given) | -11.2 | -11.2*
CCOC(=O)N1CCN(Cc2cc(Cl)c3cccnc3c2O)CC1 | 14.8* | i
CC(C)SCCCCOc1ccc2ccccc2c1 | -6.89 | -6.89*
Nc1cc([N+](=O)[O-])cc2oc(-c3ccccc3)cc12 | / | i

High-throughput results as filed in PubChem.
